In PMC7862700, “An all-to-all approach to the identification of sequence-specific readers for epigenetic DNA modifications on cytosine”:

What was measured:
Experiment in all cases: DAPPL (digital affinity profiling via proximity ligation, sequencing); 10 mM Tris-HCl pH 7.5, 50 mM NaCl, 1 mM DTT, 4% glycerol, room temperature, 30 min; GST-TFs on glutathione beads, 16-mer random dsDNA library, 0.1% formaldehyde crosslink after washing; high values mean tight binding
Settings in all cases: protein: recombinant; tags: N-terminal GST; dsDNA, one strand shown
[1] = biological target: T1, FLI1 (Homo sapiens, UniProt Q01543 1-452)
T1 sequence: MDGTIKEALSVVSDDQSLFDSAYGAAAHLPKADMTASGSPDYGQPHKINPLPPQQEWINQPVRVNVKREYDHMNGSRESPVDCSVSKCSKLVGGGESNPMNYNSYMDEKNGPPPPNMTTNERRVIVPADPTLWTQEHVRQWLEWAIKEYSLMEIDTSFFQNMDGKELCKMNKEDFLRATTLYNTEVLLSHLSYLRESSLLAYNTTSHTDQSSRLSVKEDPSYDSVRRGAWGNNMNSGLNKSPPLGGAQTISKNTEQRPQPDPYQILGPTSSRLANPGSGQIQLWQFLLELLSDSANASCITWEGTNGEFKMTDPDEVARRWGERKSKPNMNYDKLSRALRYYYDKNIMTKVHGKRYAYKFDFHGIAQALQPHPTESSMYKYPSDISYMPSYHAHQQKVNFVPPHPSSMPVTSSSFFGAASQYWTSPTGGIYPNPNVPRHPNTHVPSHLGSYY
Outline: (§1)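 Beads coated with glutathione captured GST-fused human transcription factors that had been expressed in yeast, and the factors were then given DNA barcodes and pooled with a tag-only sample. The pools were incubated with 200 nmole of a random double-stranded 16-mer DNA library in Tris/NaCl/DTT/glycerol buffer for 30 min at room temperature, washed, crosslinked with 0.1% formaldehyde and proximity-ligated with BsaI/T4 ligase at 37 °C for 1 h. PCR amplification and Illumina NextSeq500 sequencing came last. Binding signal is each hexamer's read frequency for a factor divided by its frequency for the tag-only sample.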

[2] = biological target: T2, ELK1 (Homo sapiens, UniProt P19419 1-428)
T2 sequence: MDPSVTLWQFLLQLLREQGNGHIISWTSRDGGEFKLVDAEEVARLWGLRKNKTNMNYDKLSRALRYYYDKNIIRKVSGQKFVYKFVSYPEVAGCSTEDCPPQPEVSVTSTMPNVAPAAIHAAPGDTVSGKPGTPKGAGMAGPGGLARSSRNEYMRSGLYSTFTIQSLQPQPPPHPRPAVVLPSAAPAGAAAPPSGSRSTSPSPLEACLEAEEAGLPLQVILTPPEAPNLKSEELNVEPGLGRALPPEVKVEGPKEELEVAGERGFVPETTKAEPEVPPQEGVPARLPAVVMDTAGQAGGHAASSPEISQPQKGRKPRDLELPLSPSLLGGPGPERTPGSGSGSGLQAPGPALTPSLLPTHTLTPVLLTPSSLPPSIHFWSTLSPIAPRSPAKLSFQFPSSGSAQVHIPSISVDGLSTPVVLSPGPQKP
Outline: as §1

[3] = biological target: T3, GABPA (Homo sapiens, UniProt Q06546 1-454)
T3 sequence: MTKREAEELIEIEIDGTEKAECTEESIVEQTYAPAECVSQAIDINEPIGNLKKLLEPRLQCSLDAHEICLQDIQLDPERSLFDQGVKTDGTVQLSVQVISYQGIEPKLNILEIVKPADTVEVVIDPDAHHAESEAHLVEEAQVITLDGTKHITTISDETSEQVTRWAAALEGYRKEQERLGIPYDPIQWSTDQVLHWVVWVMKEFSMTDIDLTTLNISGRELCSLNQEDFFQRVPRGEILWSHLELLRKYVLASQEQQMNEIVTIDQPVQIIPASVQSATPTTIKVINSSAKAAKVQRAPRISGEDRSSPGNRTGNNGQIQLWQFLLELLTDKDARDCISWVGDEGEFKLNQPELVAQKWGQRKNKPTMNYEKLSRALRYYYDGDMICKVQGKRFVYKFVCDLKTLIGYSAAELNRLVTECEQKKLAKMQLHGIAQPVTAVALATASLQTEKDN
Outline: as §1

[4] = biological target: T4, ERG (Homo sapiens, UniProt P11308 1-479)
T4 sequence: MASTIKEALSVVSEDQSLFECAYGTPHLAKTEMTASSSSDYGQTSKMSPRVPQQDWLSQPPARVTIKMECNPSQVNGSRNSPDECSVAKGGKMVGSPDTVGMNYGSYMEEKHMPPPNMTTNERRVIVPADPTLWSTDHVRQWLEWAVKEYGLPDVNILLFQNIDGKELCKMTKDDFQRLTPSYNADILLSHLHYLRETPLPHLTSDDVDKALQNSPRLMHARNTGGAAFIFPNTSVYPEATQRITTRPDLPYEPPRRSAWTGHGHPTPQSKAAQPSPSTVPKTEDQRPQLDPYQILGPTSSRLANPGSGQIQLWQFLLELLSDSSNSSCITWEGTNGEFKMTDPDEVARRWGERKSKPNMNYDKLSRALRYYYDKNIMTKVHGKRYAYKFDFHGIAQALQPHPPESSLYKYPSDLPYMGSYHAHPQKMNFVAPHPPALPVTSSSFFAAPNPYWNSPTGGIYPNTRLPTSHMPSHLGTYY
Outline: as §1

[5] = biological target: ELF1 (Homo sapiens, UniProt P32519 1-619)
Outline: as §1

[6] = biological target: T5, EHF (Homo sapiens, UniProt Q9NZC4 1-300)
T5 sequence: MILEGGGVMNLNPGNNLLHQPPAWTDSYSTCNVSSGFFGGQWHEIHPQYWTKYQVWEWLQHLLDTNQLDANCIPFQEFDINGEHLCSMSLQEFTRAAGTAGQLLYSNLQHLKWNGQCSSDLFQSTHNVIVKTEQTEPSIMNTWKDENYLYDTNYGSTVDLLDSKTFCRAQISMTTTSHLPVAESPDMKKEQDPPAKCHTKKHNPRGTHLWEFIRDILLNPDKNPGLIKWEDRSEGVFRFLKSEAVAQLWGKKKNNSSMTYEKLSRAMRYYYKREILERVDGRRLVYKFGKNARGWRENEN
Outline: as §1

[7] = biological target: SPI1 (Homo sapiens, UniProt P17947 1-270)
Outline: as §1

[8] = biological target: SPIB (Homo sapiens, UniProt Q01892 1-262)
Outline: as §1

[9] = biological target: T6, ELK3 (Homo sapiens, UniProt P41970 1-407)
T6 sequence: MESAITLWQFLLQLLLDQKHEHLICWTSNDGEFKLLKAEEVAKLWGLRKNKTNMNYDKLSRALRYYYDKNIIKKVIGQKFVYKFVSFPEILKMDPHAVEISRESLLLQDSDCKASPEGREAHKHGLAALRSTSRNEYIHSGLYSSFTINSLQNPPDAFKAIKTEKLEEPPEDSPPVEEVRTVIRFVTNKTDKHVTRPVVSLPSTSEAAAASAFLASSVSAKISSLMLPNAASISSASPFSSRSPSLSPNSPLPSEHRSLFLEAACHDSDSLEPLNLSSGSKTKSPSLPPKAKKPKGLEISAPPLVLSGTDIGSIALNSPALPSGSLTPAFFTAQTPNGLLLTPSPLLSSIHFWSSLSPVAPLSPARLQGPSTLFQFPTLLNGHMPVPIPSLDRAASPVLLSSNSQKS
Outline: as §1

Sequence of ELF1 (P32519 whole entry): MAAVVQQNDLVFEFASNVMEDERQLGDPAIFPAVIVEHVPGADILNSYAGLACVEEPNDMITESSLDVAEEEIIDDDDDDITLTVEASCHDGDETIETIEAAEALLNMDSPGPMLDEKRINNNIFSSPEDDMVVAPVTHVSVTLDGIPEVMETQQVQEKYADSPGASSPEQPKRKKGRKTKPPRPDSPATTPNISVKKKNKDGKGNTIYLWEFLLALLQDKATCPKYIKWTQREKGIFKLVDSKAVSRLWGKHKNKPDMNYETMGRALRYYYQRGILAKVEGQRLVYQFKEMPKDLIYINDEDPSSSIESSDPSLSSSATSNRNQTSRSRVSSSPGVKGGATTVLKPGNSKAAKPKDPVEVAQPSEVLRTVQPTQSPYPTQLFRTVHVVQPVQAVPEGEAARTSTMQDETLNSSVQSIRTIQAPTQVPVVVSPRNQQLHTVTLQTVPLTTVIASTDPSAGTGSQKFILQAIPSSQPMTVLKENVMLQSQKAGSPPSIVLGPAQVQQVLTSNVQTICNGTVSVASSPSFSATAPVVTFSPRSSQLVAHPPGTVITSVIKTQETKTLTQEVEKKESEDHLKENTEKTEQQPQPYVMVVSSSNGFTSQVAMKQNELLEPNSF
Sequence of SPIB (Q01892 whole entry): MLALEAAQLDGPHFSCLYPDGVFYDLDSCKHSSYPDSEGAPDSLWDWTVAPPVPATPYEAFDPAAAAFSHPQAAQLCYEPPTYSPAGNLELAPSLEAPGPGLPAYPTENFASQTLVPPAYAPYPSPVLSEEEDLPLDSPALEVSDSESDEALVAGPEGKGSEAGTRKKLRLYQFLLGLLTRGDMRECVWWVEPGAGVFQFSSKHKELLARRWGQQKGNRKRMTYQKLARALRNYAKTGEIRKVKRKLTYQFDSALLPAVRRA

AAACAA
binding signal [1]: 1.24 fold enrichment (6-mer frequency, TF over GST control)
binding signal [2]: 1.33 fold enrichment (6-mer frequency, TF over GST control)
binding signal [3]: 1.2 fold enrichment (6-mer frequency, TF over GST control)
binding signal [4]: 1.38 fold enrichment (6-mer frequency, TF over GST control)
binding signal [5]: 1.28 fold enrichment (6-mer frequency, TF over GST control)
binding signal [6]: 1.26 fold enrichment (6-mer frequency, TF over GST control)
binding signal [7]: 1.32 fold enrichment (6-mer frequency, TF over GST control)
binding signal [8]: 1.21 fold enrichment (6-mer frequency, TF over GST control)
binding signal [9]: 1.36 fold enrichment (6-mer frequency, TF over GST control)
